In publication PMC9838217, “Structure of SALL4 zinc finger domain reveals link between AT-rich DNA binding and Okihiro syndrome”:
Where a chain is given by its changes, count along the chain named.

What was measured:
Assay in all cases: HT-SELEX; high values mean tight binding
Conditions in all cases: protein: recombinant; vector His6-GST; dsDNA, one strand shown
[1] = molecular target: T1, SALL4 ZFC4 WT (HT-SELEX) (Mus musculus, UniProt Q8BX22 870-940)
T1 sequence: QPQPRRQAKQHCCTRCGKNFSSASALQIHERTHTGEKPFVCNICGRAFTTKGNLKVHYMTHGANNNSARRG
Summary of the method: (§1)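 A 100 µl reaction of 10 mM Tris–HCl pH 7.5, 50 mM NaCl, poly(dI-dC) and DTT held purified recombinant mouse SALL4 zinc finger cluster 4 (residues 870–940, 1 µg) and library DNA (1.5 µg first cycle, 200 ng later) for 10 min at room temperature. Complexes captured on Ni2+ beads were washed, PCR-amplified and reselected for up to 6 cycles, in triplicate, then MiSeq-sequenced and scanned for 6-mers. Binding signal is the read fraction of each canonical k-mer expressed as fold change over the initial random library.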

[2] = molecular target: T2, SALL4 ZFC4 R900W (HT-SELEX) (Mus musculus, UniProt Q8BX22 870-940, R900W)
T2 sequence: T1 sequence with R31W
Summary of the method: as §1

[3] = molecular target: T3, SALL4 ZFC4 G921D (HT-SELEX) (Mus musculus, UniProt Q8BX22 870-940, G921D)
T3 sequence: T1 sequence with G52D
Summary of the method: as §1

| Sequence | binding signal [1] [fold-change vs cycle 0] | binding signal [2] [fold-change vs cycle 0] | binding signal [3] [fold-change vs cycle 0] |
| --- | --- | --- | --- |
| GGATAC | 0.871 ± 0.0477 | 1.02 ± 0.0352 | 1.03 ± 0.0426 |
| ATATTA | 4.97 ± 0.422 | 2.59 ± 0.139 | 2.22 ± 0.236 |
| CGATGA | 0.734 ± 0.0173 | 0.797 ± 0.0326 | 0.875 ± 0.0214 |
| GTAGAA | 1.21 ± 0.0427 | 1.36 ± 0.0162 | 1.27 ± 0.0697 |
| ACATTC | 1.29 ± 0.0367 | 1.44 ± 0.0794 | 1.37 ± 0.0959 |
| GATGCA | 0.68 ± 0.0339 | 0.75 ± 0.0294 | 0.848 ± 0.0393 |
| ACCTCA | 0.854 ± 0.0441 | 0.976 ± 0.0441 | 1.04 ± 0.0599 |
| TCTCAA | 1.28 ± 0.029 | 1.413 ± 0.011 | 1.34 ± 0.061 |
| ACCAAG | 0.816 ± 0.0198 | 0.935 ± 0.0459 | 0.983 ± 0.0112 |
| ATGTCC | 0.723 ± 0.0385 | 0.831 ± 0.0392 | 0.904 ± 0.0203 |
| CGCATA | 0.489 ± 0.0286 | 0.499 ± 0.00702 | 0.636 ± 0.061 |
| GAGCTC | 0.338 ± 0.0166 | 0.439 ± 0.0575 | 0.585 ± 0.0582 |
| CACGGA | 0.395 ± 0.0417 | 0.459 ± 0.0312 | 0.571 ± 0.0613 |
| CTAATC | 1.38 ± 0.0603 | 1.55 ± 0.0541 | 1.43 ± 0.0842 |
| AGCTCC | 0.365 ± 0.00759 | 0.455 ± 0.0186 | 0.588 ± 0.0519 |
| TCTAGA | 1.32 ± 0.134 | 1.49 ± 0.119 | 1.41 ± 0.147 |
| GATCGA | 0.664 ± 0.0531 | 0.763 ± 0.0206 | 0.91 ± 0.0578 |
| CCACAC | 0.35 ± 0.0241 | 0.414 ± 0.0369 | 0.516 ± 0.0626 |
| ACTCCC | 0.553 ± 0.0252 | 0.612 ± 0.0294 | 0.716 ± 0.0322 |
| AATCTA | 2.03 ± 0.138 | 2 ± 0.0814 | 1.8 ± 0.18 |

| Sequence | binding signal [1] [fold-change vs cycle 0] | binding signal [2] [fold-change vs cycle 0] | binding signal [3] [fold-change vs cycle 0] |
| --- | --- | --- | --- |
| ACTACA | 1.29 ± 0.0616 | 1.42 ± 0.0632 | 1.34 ± 0.0704 |
| AATCAA | 2.03 ± 0.0966 | 2 ± 0.106 | 1.81 ± 0.125 |
| AAATAG | 1.7 ± 0.0926 | 1.74 ± 0.095 | 1.58 ± 0.0914 |
| AGCTCA | 0.694 ± 0.0391 | 0.773 ± 0.0155 | 0.872 ± 0.0134 |
| GAATTC | 1.29 ± 0.0387 | 1.38 ± 0.0509 | 1.33 ± 0.0652 |
| CCATGG | 0.445 ± 0.023 | 0.524 ± 0.00825 | 0.622 ± 0.0615 |
| CCATCC | 0.48 ± 0.0325 | 0.541 ± 0.0313 | 0.633 ± 0.0281 |
| CTCGTA | 0.764 ± 0.033 | 0.867 ± 0.0258 | 0.901 ± 0.00732 |
| TCCGGA | 0.375 ± 0.0195 | 0.451 ± 0.0492 | 0.552 ± 0.107 |
| AACTTG | 1.21 ± 0.0551 | 1.34 ± 0.0813 | 1.29 ± 0.0625 |
| AATGGT | 1.28 ± 0.0798 | 1.35 ± 0.0595 | 1.32 ± 0.061 |
| ATATGG | 1.44 ± 0.131 | 1.33 ± 0.0761 | 1.28 ± 0.0676 |
| AGGAGG | 0.615 ± 0.0373 | 0.701 ± 0.0545 | 0.762 ± 0.023 |
| CTACAG | 0.79 ± 0.0207 | 0.894 ± 0.0405 | 0.94 ± 0.015 |
| ATACGC | 0.486 ± 0.0113 | 0.531 ± 0.0184 | 0.66 ± 0.0195 |
| ATAATA | 4.87 ± 0.591 | 2.66 ± 0.215 | 2.24 ± 0.293 |
| CAAAGG | 0.765 ± 0.046 | 0.898 ± 0.0341 | 0.935 ± 0.0222 |
| TGCGAA | 0.447 ± 0.0325 | 0.488 ± 0.0122 | 0.618 ± 0.0628 |
| CAAGCA | 0.6412 ± 0.00497 | 0.724 ± 0.0186 | 0.814 ± 0.0122 |
| AGGATA | 1.55 ± 0.0339 | 1.69 ± 0.0876 | 1.5 ± 0.15 |

| Sequence | binding signal [1] [fold-change vs cycle 0] | binding signal [2] [fold-change vs cycle 0] | binding signal [3] [fold-change vs cycle 0] |
| --- | --- | --- | --- |
| CAACAA | 1.1 ± 0.0197 | 1.21 ± 0.0488 | 1.2 ± 0.0481 |
| CCTGGA | 0.496 ± 0.0295 | 0.556 ± 0.0141 | 0.647 ± 0.0202 |
| CAGCTG | 0.312 ± 0.0432 | 0.397 ± 0.0183 | 0.499 ± 0.0395 |
| CTGCAA | 0.58 ± 0.0126 | 0.651 ± 0.015 | 0.729 ± 0.0483 |
| ATTAGA | 2.12 ± 0.0407 | 2.08 ± 0.0537 | 1.85 ± 0.125 |
| AAGGAG | 1 ± 0.0181 | 1.14 ± 0.0427 | 1.13 ± 0.0474 |
| TCAACA | 1.19 ± 0.0385 | 1.35 ± 0.0647 | 1.3 ± 0.0976 |
| ACTCAA | 1.26 ± 0.086 | 1.42 ± 0.0689 | 1.35 ± 0.0924 |
| AAAACG | 0.821 ± 0.0591 | 0.931 ± 0.0404 | 0.972 ± 0.016 |
| ACTCTG | 0.817 ± 0.0779 | 0.914 ± 0.0491 | 0.937 ± 0.0411 |
| CGTTCA | 0.712 ± 0.0321 | 0.811 ± 0.0256 | 0.871 ± 0.0211 |
| GTTATA | 2.5 ± 0.231 | 2.05 ± 0.15 | 1.78 ± 0.179 |
| ACTAAT | 2.16 ± 0.0523 | 2.13 ± 0.102 | 1.86 ± 0.174 |
| CCGAAC | 0.325 ± 0.00544 | 0.387 ± 0.0114 | 0.512 ± 0.0786 |
| AATATG | 2.8 ± 0.213 | 1.83 ± 0.0804 | 1.66 ± 0.102 |
| CAGAAC | 0.725 ± 0.0111 | 0.847 ± 0.0358 | 0.863 ± 0.0478 |
| CCTTTC | 0.765 ± 0.031 | 0.942 ± 0.0414 | 0.934 ± 0.0409 |
| AGAACT | 1.36 ± 0.0489 | 1.545 ± 0.00829 | 1.43 ± 0.129 |
| GTCCCA | 0.392 ± 0.0166 | 0.464 ± 0.0186 | 0.563 ± 0.0717 |
| GCAACC | 0.327 ± 0.0217 | 0.365 ± 0.0107 | 0.503 ± 0.0559 |
